Results reported in PubChem BioAssay (NCI).
About 83,000 compounds went through this panel and 20% of them were active in at least one assay; those are over-represented in the sample as a whole.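 Percent growth is the endpoint: 0 to 100 indicates growth inhibition (40 means 60% inhibition), 0 means no net growth, and negative values indicate cell death.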 The source made the active and inactive calls.

These compounds were tested on HT29 colon (assay: NCI-60 one-dose screen, 48 h (100 = growth as untreated, 0 = no growth, -100 = all killed)). Details: 10 µM unless noted.
Protocol: Growth inhibition of the HT29 human tumor cell line is measured as a screen for anti-cancer activity. Cells are grown in 96 well plates and exposed to the test compound for 48 hours. Compounds are tested at a single concentration, which is 10^-5 M for most compounds. The reported endpoint is percent growth (GI% or GIPRCNT), where numbers from 0 - 100% represent growth inhibition, and numbers from -100% - 0 represent cell death. For example, a value of 40 represents 60% growth inhibition. A value of 0 means no net growth occurred over the course of the experiment. A value of -40 indicates 40% of cells at the beginning of the experiment died by the end of the experiment. A value of -100 means all cells are dead at the end of the experiment.
NCI-60 Human Tumor Cell Lines Screen was performed using the standard one-dose NCI protocol, which is described in more detail at https://dtp.cancer.gov/discovery_development/nci-60/default.htm.
Compounds with GIPRCNT values below 10 were considered active. Activity score was based on GIPRCNT using the following formula: […]
Score is 0 for GIPRCNT values of 100 or above, 50 for GIPRCNT values of 0, and 100 for GIPRCNT values of -100.

Structure (SMILES)	growth
c1ccc(-c2oc3ccccc3c2-c2ccccc2)cc1	99% (inactive)
Cc1ccc(Nc2ccc(Nc3ccc(C)cc3S(=O)(=O)O)c3c2C(=O)c2ccccc2C3=O)c(S(=O)(=O)O)c1	98.4% (inactive)
COc1ccc(/C(C)=C(\c2ccc(Cl)cc2)c2ccc(OCCN(C)C)cc2)cc1F	8.32% (active)
CC1(C)C(=O)/C(=C\c2cccnc2)C[C@]2(C)[C@H]3CC=C4[C@@H]5C[C@@](C)(C(=O)O)CC[C@]5(C)CC[C@@]4(C)[C@]3(C)CC[C@@H]12	91.5% (inactive)
O=C1c2ccccc2C(=O)c2cc(Cn3cc[n+](Cc4ccc5ccccc5c4)c3)ccc21	73.1% (inactive)
Cc1c(C)c2c(c(C)c1NC(=O)/C=C\C(=O)O)CCC(C)(CCCC(C)CCCC(C)CCCC(C)C)O2 (stereo not given)	20.7% (inactive)
CCCCCOC(=O)c1ccc(NC(=O)CNCC(C)C)cc1	80.6% (inactive)
COc1cc(/C=C2\C=C(c3ccccc3)N(CCc3ccccc3)C2=O)cc(OC)c1OC	74.8% (inactive)
CCOC(=O)c1ccc(NC(=O)CCCN(CC)CC)cc1	88.6% (inactive)
O=C(/C=C/C12c3ccccc3C(c3ccccc31)C1C(=O)N(c3ccc(Cl)cc3)C(=O)C12)c1ccccn1 (stereo not given)	1.52% (active)
CN(C)c1ccc(-c2cc(-c3ccc(Nc4nc(Nc5ccccc5)nc(Nc5ccc(Cl)cc5)n4)cc3)nc(N)n2)cc1	34.2% (inactive)
O=C(CCCCCCCn1cc(-c2cccnc2)nn1)Nc1ccccc1-c1ccccc1	39% (inactive)
O=C1CSC(c2ccccc2O)N1c1nnc(Cn2cnnc2)o1 (stereo not given)	99.1% (inactive)
N[C@@H]1CCC[C@H]1NCCCCN1C(=O)c2cccc3cccc(c23)C1=O	33.8% (inactive)
CC(C)c1ccc(C(=O)OC(=O)c2ccc(C(C)C)cc2)cc1	112% (inactive)
O=C(O)CC1Sc2ccccc2NC1=O (stereo not given)	129% (inactive)
C=C1C(=O)O[C@H]2[C@H]1CC/C(COC(=O)NCc1ccc(Cn3c(=O)sn(CCCCl)c3=O)cc1)=C\CC[C@@]1(C)O[C@@H]21	-30.2% (active)
COc1ccc(C2=NC(=O)NC2c2ccc(OC)cc2)cc1 (stereo not given)	37.2% (inactive)
CCOC(=O)c1c(C)nc2c(c1N)/C(=C/c1ccc(OC)cc1)C(=O)N2Cc1ccc(F)cc1	-75.9% (active)
Cn1ccc(Cc2cnc(N)s2)n1	97.5% (inactive)

Structure (SMILES)	growth
CC(=O)Nc1cccc(C2=CC(c3ccc(C)cc3)n3ncnc3N2)c1 (stereo not given)	109% (inactive)
Cc1cc2c(F)c(Oc3ncnc(Nc4ccc(N5C[C@@H](C)N[C@@H](C)C5)cc4)c3C#N)cc(F)c2[nH]1	-47.6% (active)
CCCCNC(=O)NS(=O)(=O)c1ccc(N2N=C(c3ccc(C)cc3C)CC2c2ccc(N(C)C)cc2)cc1 (stereo not given)	62% (inactive)
CC1(C)N=C(N)N=C(N)N1c1ccc(Cl)c(Cl)c1	36.2% (inactive)
CCOC(=O)c1sc2ccc(NCc3nc[nH]c3C)cc2c1NC(=O)c1cc(OC)c(OC)c(OC)c1	88.9% (inactive)
CN1C[C@@H](c2ccc(Cl)cc2)[C@]2(NC(=S)N(c3ccc(F)c(Cl)c3)C2=O)[C@@]12C(=O)NC1C=CC(Cl)=C[C@H]12 (stereo not given in full)	33.4% (inactive)
Cc1cc(N2CCCCC2)nc(N(CCNc2ccnc3cc(Cl)ccc23)Cc2ccccn2)n1	13.1% (inactive)
CC(C)CCC[C@@H](C)[C@H]1CCC2C3=CCn4c(=O)ccc(=O)n4C3CC[C@@]21C (stereo not given in full)	-63.7% (active)
O=C1Nc2ccccc2SC1C1SC(=S)N(Cc2ccccc2)C1=O (stereo not given)	12.9% (inactive)
CCn1c(Sc2nnc(NC(C)=O)s2)nc2c1c(=O)n(C)c(=O)n2C	104% (inactive)
Nc1ccn(C2OC(F)(CO)C(O)C2F)c(=O)n1 (stereo not given)	48.3% (inactive)
COc1ccc(/C(C)=C(\c2ccc(Cl)cc2)c2ccc(OCCN3CCCCC3)cc2)cc1F	4.57% (active)
CN=C1C=CC(=C(c2ccc(N(C)C)cc2)c2ccc(N(C)C)cc2)C=C1	-37.2% (active)
COc1ccc(O)c(-c2cc(-c3ccccc3)c(C#N)c(=O)[nH]2)c1	118% (inactive)
C/C(=N\NC(=O)Cn1c(-c2ccc(S(C)(=O)=O)cc2)nc2cc(Cl)ccc21)c1ccc(Cl)cc1	79.7% (inactive)
O=C1C2=C(CCN(Cc3ccccc3)C2)N2CCN=C2N1Cc1ccc(C(F)(F)F)cc1	31% (inactive)
N=C(N)c1ccc(-c2ccc(-c3ccc(Cl)c(Cl)c3)o2)cc1	-20.3% (active)
N#Cc1cnn2c(-c3ccc(Cl)cc3)nc(NCCc3ccccc3)nc12	80.7% (inactive)
C[C@H]1[C@H](C)CC[C@]2(C(=O)N3CCN(C)CC3)CC[C@]3(C)C(=CC[C@@H]4[C@@]5(C)C/C(=C/c6cccnc6)C(=O)C(C)(C)[C@@H]5CC[C@]43C)[C@H]12	-79.3% (active)
O=C(NCOC(O)C(Cl)(Cl)Cl)NCOC(O)C(Cl)(Cl)Cl (stereo not given)	94.4% (inactive)
